# D2 antagonist: HTS Assay for Allosteric Antagonists of the Human D2 Dopamine Receptor: Primary Screen for Antagonists | HEK293 TREx D2 cells, calcium flux, dopamine EC80 | inhibition, % at 10 µM | AID 485344, 2010 | actives 2% (n = 340,000); in the data active = inhibition above about 30%; inactive = below that, where a call was filed; note: 0% is about no effect
# Target sequence (P14416 whole entry, looked up): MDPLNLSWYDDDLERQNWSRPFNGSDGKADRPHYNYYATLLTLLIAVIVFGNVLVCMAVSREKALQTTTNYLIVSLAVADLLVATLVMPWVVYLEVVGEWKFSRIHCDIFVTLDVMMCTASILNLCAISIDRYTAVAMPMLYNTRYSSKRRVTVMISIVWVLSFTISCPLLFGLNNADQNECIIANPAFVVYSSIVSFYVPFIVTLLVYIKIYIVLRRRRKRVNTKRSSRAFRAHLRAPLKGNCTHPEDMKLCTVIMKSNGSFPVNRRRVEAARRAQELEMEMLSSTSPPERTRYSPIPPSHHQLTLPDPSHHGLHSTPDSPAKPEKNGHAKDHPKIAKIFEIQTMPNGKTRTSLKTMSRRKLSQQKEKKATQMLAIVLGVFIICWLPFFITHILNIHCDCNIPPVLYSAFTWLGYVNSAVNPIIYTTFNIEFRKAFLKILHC
#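 Inhibition of EC80 dopamine-driven calcium flux, recorded kinetically, defines activity here; cells are a tetracycline-induced HEK293 T-REx line expressing force-coupled D2.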
# D2 ag-1: Beta-Arrestin HTS for Positive Allosteric Modulators of the Human D2 Dopamine Receptor: Agonists | actives 0.084% (n = 360,000) | AID 624465, 2012 | activation, % (concentration not given with the values) | D(2) dopamine receptor (Homo sapiens), P14416 | DiscoveRx PathHunter D2 beta-arrestin, luminescence, 90 min; 100% = 57 uM dopamine signal; in the data active = activation above about 40%; inconclusive = between about 15% and that limit
#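 DiscoveRx PathHunter D2 beta-arrestin cells (2,100/well) attached overnight, then compound-stimulated 90 min at 37 C in HBSS/10 mM HEPES/0.1% Tween-20 buffer; beta-galactosidase complementation read by luminescence after 1 h at ambient temperature. Dopamine 57 uM final (EC100) as control.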
# D2 PAM-1: Beta-Arrestin HTS for Positive Allosteric Modulators of the Human D2 Dopamine Receptor: Potentiators; DiscoveRx D2 beta-arrestin cells, luminescence, 90 min; 100% = 57 uM dopamine signal; potentiation, % (concentration not given with the values); actives 0.23% (n = 360,000); AID 624464, 2012; in the data active = potentiation above about 50%; inconclusive = mostly about 30% to 49%
#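 PathHunter beta-arrestin assay in DiscoveRx D2 cells. Compounds were added with an EC20 of dopamine (50 nM final) for 90 min at 37 deg C. Luminescence was read 1 h after detection reagent, with 57 uM dopamine as the EC100 control.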
# D2 PAM-2: HTS Assay for Positive Allosteric Modulators of the Human D2 Dopamine Receptor: Primary Screen for Potentiators. HEK293 T-REx D2, calcium flux, EC20 dopamine potentiation. potentiation, % at 10 µM. actives 0.34% (n = 340,000). AID 485347, 2010;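 active = potentiation over 3 SD above the plate norm, cut at about 30% in these data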; note: 0% is about no effect
#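 Cells plated with tetracycline inducer and held overnight at 30 C; calcium dye loaded 30–90 min at room temperature; baseline taken, compound added and read 180 s; EC20 dopamine then added and read 180 s.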
# D2 ag-2: HTS Assay for Allosteric Agonists of the Human D2 Dopamine Receptor: Primary Screen for Agonists | activation, % at 2 µM | actives 0.53% (n = 340,000) | D(2) dopamine receptor (Homo sapiens), P14416 | HEK293 T-REx D2 cells, calcium flux agonist mode;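 active = activation over 3 SD above normal in the single-dose calcium agonist read, cut at about 30% in these data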; note: 0% is about no effect
#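 Tetracycline-induced HEK293 Trex cells with D2 receptor force-coupled to calcium signaling, plated overnight at 30 C and loaded with no-wash calcium dye. Calcium flux read kinetically for 180 s after compound addition; responses flag agonists.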
# Starred values were filed as active, the others as inactive; ? = inconclusive; nt = no result given. An excerpt weighted towards active compounds, which were near 2.4% of everything screened.
SMILES,D2 antagonist,D2 ag-1,D2 PAM-1,D2 PAM-2,D2 ag-2
CN(C(=O)CC(=O)Nc1ccc2nc3n(c(=O)c2c1)CCCCC3)c1ccccc1F,nt,nt,nt,-7.6,4.0
CC(C)CC(NS(=O)(=O)c1ccccc1)C(=O)O (centres undefined),-1.2,-4.1,-13.5,-5.8,-0.1
CCCCOc1ccc(CN2CCCCC2)cc1,52.1*,-3.3,-16.7,-10.4,0.2
CCOc1ccc(N=C2NC(=O)C(CC(=O)Nc3ccccc3)S2)cc1 (centres undefined),-2.3,-5.0,0.5,39.2*,-0.8
Cc1c(C(=O)Nc2ccc(S(=O)(=O)Nc3ncccn3)cc2)oc2ccccc12,46.1*,-0.3,-3.1,21.5,-0.3
CCN(CC)c1ccc(NC(=O)C2CC(=O)N(Cc3ccccc3)C2)cc1 (centres undefined),0.8,3.7,-1.4,2.9,-0.4
O=C(COCc1cc(-c2ccc3c(c2)OCO3)on1)NCc1ccc(F)cc1,nt,nt,nt,2.4,-1.1
CCCN(CCC)C(=O)Cn1c(=O)n(-c2ccccc2)c(=O)c2c3c(sc21)CCCC3,nt,nt,nt,-1.5,-0.3
COc1ccc(Cl)cc1NC(=O)CN(c1cccc(C)c1C)S(C)(=O)=O,nt,nt,nt,-5.0,5.1
Cc1ccc(-c2cnc(-c3ccncc3)o2)cc1,32.3*,1.9,-5.2,6.4,0.3
COCC1CCCN(Cc2cn(-c3ccccc3F)nc2-c2cc(C)sc2C)C1 (centres undefined),41.0*,-4.0,-18.8,-16.9,2.5
Cc1sc2ncnc(NCC3(N4CCOCC4)CCCCC3)c2c1C,1.9,-2.4,-3.1,30.1*,0.6
O=C(Nc1ccc(OC(F)(F)F)cc1)c1cnc2n(c1=O)CCS2,-4.0,-3.4,-3.0,6.4,0.4
Cc1cc(C)c(C)c(OCCCCN(C)Cc2ccccc2)c1,30.6*,2.5,-4.3,-19.4,-1.2
Cc1ccc(NC(=O)c2cc(S(=O)(=O)NC3CCCCC3)ccc2F)cc1Cl,nt,nt,nt,10.0,0.1
O=C(Nc1cccc(C(F)(F)F)c1)c1cnn(-c2cccc(F)c2)c1C1CCNCC1,nt,nt,nt,-7.9,1.3
Cc1cccnc1NC(=O)CSc1ccc2c(c1)OCCO2,32.1*,-1.3,-1.5,-0.7,1.8
CN(C(=O)CN1CCN(c2cnn(-c3ccccc3)c(=O)c2Cl)CC1)C1CCS(=O)(=O)C1 (centres undefined),33.2*,-2.2,6.6,-3.9,-0.1
Fc1cccc(NCc2ccccc2-c2nnc(-c3ccccc3Cl)o2)c1,nt,nt,nt,-6.7,-0.7
COCCCNC(=S)NC1CC2CCC(C1)N2Cc1ccccc1 (centres undefined),27.5,-4.1,-16.2,-12.1,-0.2
COc1ccc(Br)cc1CN1CCCC(C(=O)N2CCCCCC2)C1 (centres undefined),32.4*,-4.4,-34.6,-5.8,0.7
COc1ccc(NC(=O)c2ccc(NC(=O)CN3CCN(c4ccc(O)cc4)CC3)cc2)cc1,nt,124.3*,22.9,nt,nt
COc1ccc(OC)c(NC(=O)C2(C)CCN2Cc2ccccc2OC(F)F)c1 (centres undefined),nt,108.2*,17.6,nt,nt
CC(=O)Nc1ccc(N/C=C2/CCCC2=O)cc1,-3.0,-6.3,-6.3,21.9,0.9
COc1cc(NC(=O)CCC(=O)Nc2ccc3nc(N4CCOCC4)cc(C)c3c2)cc(OC)c1OC,30.9*,-4.2,-10.4,-20.3,-0.9
SMILES,D2 antagonist,D2 ag-1,D2 PAM-1,D2 PAM-2,D2 ag-2
Cc1cc(=O)n(CC(C)O)c(O)c1C#N (centres undefined),-22.3,4.9,61.8*,5.8,-0.9
COc1ccc(C(=O)Nc2ccc(N3CCN(Cc4ccccc4)CC3)cc2)cc1,5.7,-9.7,1.7,-8.5,0.7
CCOC(=O)CN(Cc1ccccc1)C(C(=O)NC1CCCCC1)c1ccccc1 (centres undefined),nt,nt,nt,0.3,0.3
COc1ccc(NC(=O)CCCNC(=O)c2ccc(Cl)cc2)c(OC)c1,30.3*,-0.4,0.7,-3.1,-0.4
O=C(Nc1ccccc1)Nc1cccc(NC(=O)Nc2ccccc2)c1F,-29.3,1.2,0.3,-0.3,-0.2
Cc1ccc(NC(=S)NC2CCN(Cc3ccccc3)CC2)c(C)c1,46.9*,-1.2,-35.3,-20.8,0.3
Cc1ccc(Cl)cc1N1CCN(S(=O)(=O)c2ccc3c(c2)CCN3C(=O)C2CCC2)CC1,nt,nt,nt,-9.3,23.8
COc1ccc(C2=Nc3ccc(OC(F)(F)F)cc3NC(c3cccnc3)=N2)cc1,nt,nt,nt,8.4,0.3
COCCCN1C(=O)c2ccc(C(=O)NCc3ccccn3)cc2C1=O,-3.9,0.8,-14.6,31.5*,0.3
O=C(NCCCN1CCCC1=O)c1ccc2c(c1)NC(=O)C(N1CCOCC1)S2 (centres undefined),32.9*,2.2,13.4,nt,0.5
CCCCCn1c(CCCNC(=O)c2cccc(C)c2)nc2ccccc21,nt,nt,nt,1.2,0.2
CC(O)CNc1nc2c(c(=O)n(Cc3ccc(Br)cc3)c(=O)n2C)n1C (centres undefined),4.2,5.9,52.5*,9.7,-0.7
Cc1cc(Nc2sc(C(=O)c3ccc(F)cc3)c(N)c2C(=O)Nc2ccc(F)cc2)ccc1Cl,nt,nt,nt,nt,0.7
COc1ccc2cc(-c3nc4ccc(C(=O)O)cc4[nH]3)c(=O)oc2c1,nt,nt,nt,1.9,-0.3
CCc1nnc(SCc2ccc(F)cc2Cl)c2cc3sc(C)cc3n12,nt,nt,nt,-5.4,0.7
CC(C)c1ccc(N(C(=O)CNC(=O)c2ccco2)C(C(=O)NC2CCCC2)c2ccncc2)cc1 (centres undefined),31.4*,-6.0,-13.9,-9.7,0.1
CCc1cccc(N2C(=O)CS(=O)(=O)C23C(=O)N(Cc2ccccc2)c2ccc(C)cc23)c1 (centres undefined),nt,nt,nt,-7.8,1.1
COc1ccc(N2CCN(CCCNC(=O)Nc3ccccc3)CC2)cc1,-2.5,-1.4,-24.2,11.7,0.2
CCOC(=O)c1ccc(NC(=S)N(CCCN2CCCC2)Cc2cccs2)cc1,8.6,-5.2,-25.2,-16.4,4.5
COc1cc(NC(=O)CC(c2cccs2)N2Cc3ccccc3C2=O)cc(OC)c1OC (centres undefined),nt,nt,nt,5.3,-1.3
CN(C(=O)c1ccc(C#N)cc1)c1nnc(-c2ccccn2)s1,24.8,-3.8,-20.5,11.8,-0.8
COc1ccc(F)c(CN2CCN(CCc3ccccc3)C(CCO)C2)c1 (centres undefined),-9.7,2.0,-12.2,-4.7,0.9
O=C(Cn1ccc(=O)[nH]c1=O)c1ccc([N+](=O)[O-])o1,nt,46.9*,5.8,nt,nt
